Data from paper PMC5540273 (PLoS ONE, 2017).

Legend:
Settings in all cases: concentration: 1 μM,replicates: in singlicate; n = 1
[1] = system: T1, RSK4(Kin.Dom.1-N-terminal)
T1 construct: gene RPS6KA6

[2] = system: T2, RSK4(Kin.Dom.2-C-terminal)
T2 construct: gene RPS6KA6

S6K1 = system: S6K1
SBK1 = system: SBK1
SGK2 = system: SGK2
SGK3 = system: SGK3
SGK = system: SGK
SIK2 = system: SIK2
SIK = system: SIK
SLK = system: SLK
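Further: KINOMEscan kinase panel screen.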

| SMILES | %Inh [1] | %Inh [2] | %Inh (S6K1) | %Inh (SBK1) | %Inh (SGK2) | %Inh (SGK3) | %Inh (SGK) | %Inh (SIK2) | %Inh (SIK) | %Inh (SLK) |
| --- | --- | --- | --- | --- | --- | --- | --- | --- | --- | --- |
| CS(=O)(=O)c1cccc(CNc2nc(Nc3ccc4c(c3)[C@@H]3C[C@@H]4CNC3=O)ncc2C(F)(F)F)c1 | 73% | 5% | 0% | 81% | 0% | 25% | 43% | 47% | 45% | 98.2% |
| C[C@@H]1CNc2c(sc3ccc4nc(-c5ccc(O)cc5)ccc4c23)C(=O)N1 | 80% | 8% | 6% | 32% | 8% | 24% | 20% | 16% | 20% | 0% |
| CC(=O)c1c(-c2ccncc2)[nH]c(-c2ccncc2)c1C [GW493036] | 0% | 4% | 6% | 10% | 11% | 9% | 0% | 0% | 0% | 0% |
| CN1CCN(CCCNc2nccc(-c3c(-c4ccc(F)cc4)nn4cc(C(N)=O)ccc34)n2)CC1 [GW622475] | 0% | 91.6% | 8% | 23% | 0% | 8% | 0% | 9% | 7% | 63% |
| Cc1cccc(-c2nc(Nc3ccncc3)c3sccc3n2)n1 [GW869641] | 41% | 37% | 13% | 58% | 11% | 27% | 24% | 0% | 7% | 57% |
| CSc1nccc(-c2c(-c3ccc(F)cc3)ncn2CCCN2CCOCC2)n1.Cl [SB-217146] | 18% | 21% | 17% | 6% | 0% | 13% | 10% | 0% | 0% | 0% |
| Cn1ccc2ncnc(Oc3ccc(NC(=O)Nc4cc(C(C)(C)C)on4)c(Cl)c3)c21 | 26% | 18% | 6% | 13% | 24% | 0% | 10% | 4% | 11% | 97.7% |
| CN(c1ccccc1CNc1nc(Nc2ccc3c(c2)CC(=O)N3)ncc1C(F)(F)F)S(C)(=O)=O | 67% | 2% | 22% | 3% | 0% | 32% | 18% | 40% | 16% | 94.8% |
| CN(c1cccc(CNc2nc(Nc3ccc4c(c3)CC(=O)N4)ncc2C(F)(F)F)c1)S(C)(=O)=O | 77% | 54% | 42% | 48% | 0% | 2% | 31% | 56% | 25% | 33% |
| CC(=O)Nc1nc2cnc(Nc3cc(NC(=O)c4cccc(CC(C)(C)C#N)c4)ccc3C)nc2s1 | 25% | 0% | 0% | 52% | 0% | 0% | 4% | 0% | 24% | 1% |
| Cc1ccc(CC(=O)N2CCc3cc(-c4cn(C)c5ncnc(N)c45)ccc32)cc1 [GSK2634758] | 0% | 15% | 5% | 7% | 0% | 4% | 0% | 0% | 32% | 59% |
| CN(c1ccc2c(c1)nc(NCc1ccc(F)cc1)n2C)c1ccnc(Nc2ccc(CS(C)(=O)=O)cc2)n1.Cl [GW813244] | 16% | 0% | 11% | 10% | 18% | 0% | 17% | 39% | 0% | 61% |
| O=C(Nc1ccccc1)c1cccc(Oc2ccc3nccn3n2)c1 | 5% | 0% | 0% | 5% | 18% | 17% | 0% | 0% | 0% | 9% |
| COc1cc2ncn(-c3cc(OCC4CCCCC4)c(C(N)=O)s3)c2cc1OC [GSK204559] | 3% | 20% | 0% | 22% | 0% | 9% | 0% | 0% | 4% | 80% |
| Cl.Cl.NC[C@H](CC1CCCCC1)NC(=O)c1ccc(-c2ccnc3[nH]ccc23)s1 [GSK1581428] | 84% | 12% | 93% | 88% | 79% | 92.9% | 80% | 16% | 11% | 75% |
| O=C(Nc1ccc(Oc2ccc3nc(NC(=O)C4CC4)cn3n2)c(F)c1)c1cccn(-c2ccccc2)c1=O | 0% | 0% | 0% | 0% | 0% | 0% | 0% | 8% | 59% | 0% |
| O=C1NCCc2[nH]c(-c3ccncc3)cc21 | 22% | 25% | 11% | 44% | 27% | 36% | 44% | 34% | 13% | 22% |

| SMILES | %Inh [1] | %Inh [2] | %Inh (S6K1) | %Inh (SBK1) | %Inh (SGK2) | %Inh (SGK3) | %Inh (SGK) | %Inh (SIK2) | %Inh (SIK) | %Inh (SLK) |
| --- | --- | --- | --- | --- | --- | --- | --- | --- | --- | --- |
| C[C@@H](Oc1cc(-n2cnc3cc(-c4ccncc4)ccc32)sc1C(N)=O)c1ccccc1Cl [GSK479719] | 25% | 21% | 11% | 19% | 5% | 0% | 0% | 43% | 11% | 99.4% |
| Cc1n[nH]c2cc(Nc3ccnc(Nc4cccc(CN5CCOCC5)c4)n3)ccc12 [GW682569] | 19% | 16% | 0% | 0% | 0% | 17% | 0% | 33% | 46% | 0% |
| COc1ccc(Nc2nccc(N3CCC(NC(=O)c4cccc(C#N)c4)C3)n2)cc1 (stereo not drawn) [GSK1379730] | 0% | 0% | 0% | 6% | 0% | 0% | 0% | 0% | 18% | 30% |
| O=C(NCC1CC1)c1ccc(-c2cc(C(=O)NC3CC3)ccc2F)cc1 [GW810445] | 0% | 0% | 0% | 4% | 0% | 0% | 7% | 0% | 2% | 0% |
| Cl.c1ccc(Oc2ccc(Nc3ccnc4cc(-c5ccc(CN6CCNCC6)o5)ccc34)cc2)nc1 [GW567142] | 0% | 22% | 0% | 0% | 0% | 0% | 22% | 65% | 97.4% | 19% |
| O=C(Nc1cccc(C(F)(F)F)c1)c1cccc(Oc2ccc3nccn3n2)c1 | 23% | 22% | 2% | 35% | 15% | 14% | 9% | 0% | 0% | 10% |
| COc1cccc(OC)c1C(=O)Nc1cccc(-c2nn3ccccc3c2-c2ccnc(Nc3cccc(F)c3)n2)c1 [GSK361065] | 0% | 12% | 0% | 0% | 26% | 65% | 18% | 0% | 25% | 41% |
| Cc1ccc(C(=O)Nc2ccc(Oc3ccc4nc(NC(=O)C5CC5)cn4c3)c(F)c2)c(=O)n1-c1ccccc1 | 0% | 0% | 9% | 0% | 0% | 0% | 0% | 19% | 94.9% | 79% |
| CC(C)S(=O)(=O)N1CCN(Cc2ccc3c(c2)nc(NC(=O)c2ccsc2)n3C[C@H](O)c2ccccc2)CC1 [GW635815] | 54% | 9% | 13% | 59% | 0% | 3% | 0% | 19% | 0% | 33% |
| COc1cccc(CNC(=O)NC2CCN(c3ccnc(Nc4cc(OC)c(OC)c(OC)c4)n3)C2)c1 (stereo not drawn) [GSK1379765] | 7% | 3% | 14% | 19% | 4% | 2% | 0% | 0% | 0% | 30% |
| c1ccc(Oc2ccc(Nc3ccnc4ccc(-c5ccccn5)cc34)cc2)cc1 [GW407034] | 4% | 14% | 2% | 60% | 0% | 0% | 0% | 0% | 0% | 10% |
| CN1CCN(CCNc2nc3cc(Oc4ccc(NC(=O)Nc5cc(C(F)(F)F)ccc5F)cc4)ccc3[nH]2)CC1.Cl.Cl [GW768504] | 0% | 0% | 0% | 0% | 0% | 0% | 0% | 0% | 0% | 7% |
| Cc1ccc2c(-c3ccnc(Nc4ccc(C(F)(F)F)cc4)n3)cnn2n1 [GW819776] | 23% | 0% | 29% | 8% | 0% | 0% | 9% | 2% | 0% | 21% |
| COC(=O)c1cccc(NC(=O)NC2CCN(c3ccnc(Nc4cc(OC)c(OC)c(OC)c4)n3)C2)c1 (stereo not drawn) [GSK1379767] | 0% | 16% | 0% | 6% | 0% | 2% | 0% | 5% | 0% | 28% |
| Cc1nnc(-c2ccc3occ(-c4ccc(S(C)=O)cc4)c3n2)o1 (stereo not drawn) | 0% | 15% | 0% | 0% | 0% | 0% | 0% | 59% | 4% | 0% |
| CCOC(=O)N1CCC(n2cnc(-c3ccc(F)cc3)c2-c2ccnc(N)n2)CC1 [SB-219952] | 9% | 65% | 22% | 0% | 33% | 6% | 17% | 0% | 0% | 0% |
